# The list is not random: actives were taken first. Their share in the collection is about 19%.
# AMA1-RON2 inh: AMA1-RON2 (P. falciparum) interaction inhibition; AID 720542; Potency, µM (doses to about 58.2 µM), inactives show at the highest dose activity change, negative = inhibition, hits mostly inhibitors; 360,000 compounds, 0.2% hits; AlphaScreen AMA1-biotinylated RON2 peptide binding;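 note: potency is the fitted concentration of half-maximal effect; 0% = vehicle wells and -100% = peptide control; nearly all actives have a fitted effect of over 45% in size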
#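 AMA1 (3D7) with his tag at 25 nM final met compounds first, then biotinylated RON2 peptide at 25 nM; detection used donor plus acceptor beads, 10 µg/mL apiece, read by AlphaScreen after 30 min at room temperature.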
# Pf growth 96h: P. falciparum growth inhibition at 96 hour, primary screen for plastid delayed-death inhibitors; 320,000 compounds, 6.9% hits; Potency, µM (doses to about 28.7 µM), without a hit: top-dose activity change, negative = inhibition, actives largely listed as inhibitors; AID 504834; P. falciparum luciferase reporter growth, 96 h; note: potency is the fitted concentration of half-maximal effect; % is set by controls: 0 for no effect and ±100 for the full control effect
#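 Two parasite generations (96 h, 37 C, 5% CO2) of compound exposure in infected erythrocytes (0.05% parasitemia, 2% hematocrit). Luciferase-reporter P. falciparum; decreased luminescence indicates inhibited growth, aimed at apicoplast-acting delayed death.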
# SARS PLP yeast: SARS-CoV PLP inhibition in yeast; S. cerevisiae expressing SARS-CoV PLpro, growth rescue; Potency, µM (top dose mostly 32.9 µM), for the others: at the top dose activity, positive = growth rescue, hits mostly activators; 330,000 compounds, 0.19% hits; calls by dose curve; note: potency is the fitted concentration of half-maximal effect; 0% is about no effect; nearly all actives have a fitted effect of over 55% in size
# Cycloheximide cs: counter-screen hit for Shiga toxin inhibitors, cycloheximide; cell reporter, cycloheximide protein synthesis inhibition counterscreen; max response, %; 300,000 compounds, 12% hits; in the data active = max response mostly above about 13%, no sharp cut-off; inactive = mostly below about 14%; note: read at 38.3 µM for the half of the compounds with a filed dose; 0% is about no effect
# Pf growth 48h: P. falciparum growth inhibition at 48 hours (one generation); P. falciparum luciferase growth in erythrocytes, 48 h; Potency, µM (series often up to 28.7 µM), without a hit: top-dose activity change, negative = inhibition, hits mostly inhibitors; 310,000 compounds, 5.9% hits; AID 504832; note: potency is the fitted concentration of half-maximal effect; % is set by controls: 0 for no effect and ±100 for the full control effect
#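 Read-out is firefly luciferase luminescence from an integrated reporter in P. falciparum, so falling signal marks reduced parasite growth. Infected erythrocytes were at 2% hematocrit and 0.1% parasitemia (final) in Albumax-supplemented RPMI 1640.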
# Shiga toxin inh: inhibitors of Shiga toxin in Vero cells. Vero cells, Shiga toxin protein synthesis inhibition reporter. inhibition, % at 38.7 µM. 290,000 compounds, 9.2% hits; in the data active = inhibition mostly above about 28%, no sharp cut-off; inactive = mostly below about 43%; note: 0% is about no effect
# Starred values were filed as active, the others as inactive; u = inconclusive; x = no result shown; [ ] = remark or other dose. Unless noted, calls come from the whole dose curve; as a rule, active = well fitted curve in the direction sought with a large enough effect; inconclusive = small, poorly fitted or top-dose-only effect, or another doubt; inactive = no such curve, though single readings can be large; an effect the other way counts as inactive or inconclusive.
SMILES,AMA1-RON2 inh,Pf growth 96h,SARS PLP yeast,Cycloheximide cs,Pf growth 48h,Shiga toxin inh
O=C(COc1ccccc1)Nc1ccc2c(c1)nc1n2CCSC1,33%,34%[5.75 µM],1%,24*,13%,146
O=C(Cc1ncc(C(F)(F)F)cc1Cl)NCc1cccnc1,0%,32%,0%,-2,-6%,-12
O=C(Nc1nnc(C2=COCCO2)o1)c1ccc([N+](=O)[O-])cc1,32%,u,2%,-1,u,-10
Cc1c(C(=O)O)cnc2cc(-c3ccc(Cl)cc3)nn12,2%,10%,-7%,16*,61%,30
COc1ccc(OC)c(C(=O)c2oc3ccccc3c2NC(C)=O)c1,1%,35%,-12%,3,u,1
Cc1cc(NC(=O)Nc2cc(Cl)sc2Cl)no1,-6%,24%,-2%,9,x,12
Cc1noc(C)c1CSc1nc2sc3c(c2c(=O)n1C)CCCC3,-10%,1.7µM*,2%,-4,x,-11
COc1ccc(-n2nc(C(=O)O)c3csc(N)c3c2=O)cc1,x,x,x,-8,x,-4
N#C/C(=C\Nc1ccc(Cl)cc1)S(=O)(=O)c1ccccn1,8%,u,0%,-2,-2%,5
O=C1C2C3C=CC(C3)C2C(=O)N1/N=C/c1ccc(-c2ccccc2[N+](=O)[O-])o1 (stereo not given),-8%,352%,-3%,32*,5%,66*
CC(C)(C)c1cc(NC(=O)C2(C)CCN2C(=O)C2(c3ccccc3)CCCC2)no1 (stereo not given),6%,x,x,x,x,x
O=C(Oc1cccc([N+](=O)[O-])c1)N1CCCCC1,-2%,8%,-1%,2,-1%,-1
Cc1ccc(C(=O)Nc2ccncc2)cc1[N+](=O)[O-],0%,u,-4%,-3,-19%,-7
CC(=O)c1ccc2c(c1)C1C(Cl)C(Sc3ccccc3[N+](=O)[O-])CC1C(c1ccccc1[N+](=O)[O-])N2 (stereo not given),-8%,u,20%,4,2.3µM*,8
CCOC(=O)COc1ccc(Br)cc1/C=C1\SC(N)=NC1=O,-5%,-5%,6%,1,u,-12
O=C(COc1ccc(Cl)cc1)Nc1ncc([N+](=O)[O-])s1,-8%,-19%,0%,48*,199%,147*
CCN1C(=O)[C@H]2[C@@H](c3ccc(C)cc3)N[C@]3(CCCN(Cc4cccn4C)C3=O)[C@H]2C1=O,-3%,x,x,x,x,x
COc1cc(CN2C[C@@H](CO)O[C@@H](n3cnc4c(NCC(C)C)ncnc43)C2)cc(OC)c1OC,-1%,x,x,x,x,x
COc1ccc(C)cc1NC(=O)CSc1nnc(-c2ccccn2)n1Cc1ccco1,10%,-22%,-1%,-1,2%,-8
COC(=O)c1ccc(CSc2nc3ccc(C)cc3[nH]2)o1,0%,-20%,-12%,27*,x,37*
COc1ccc(NC(=O)COC(C)=O)cc1OC,3%,12%,0%,-2,u,-7
CCCCNc1nc(N)nc(-c2cc(Cl)ccc2O)n1,32%,361%,-69%,74*,224%,79*
CC(=O)N1CC(=O)N(c2ccccc2)C1=O,3%,17%,2%,-3,2%,-5
CN(C)P(=O)(Nc1cccc2ccccc12)Nc1cccc2ccccc12,-13%,u,-1%,x,4.7µM*,x
CC(C)n1nc(C(=O)OCC(=O)NCCc2ccc(S(N)(=O)=O)cc2)c2ccccc2c1=O,-6%,x,x,x,x,x
SMILES,AMA1-RON2 inh,Pf growth 96h,SARS PLP yeast,Cycloheximide cs,Pf growth 48h,Shiga toxin inh
C=C(C)COc1ccc(-c2[nH]ncc2-c2ccc(OC)c(OC)c2)c(O)c1,-11%,2.3µM*,u,3,1.9µM*,-11
Clc1ccc2nc3c4ccccc4cnn3c2c1,15%,u,-1%,62*,241%,117*
NS(=O)(=O)c1ccc(CCNC(=O)COC(=O)C2CCN(c3ccc(C(F)(F)F)cn3)CC2)cc1,-14%,0%,x,x,6%,x
CSCC(=O)N1CCC(n2nccc2NC(=O)CCc2ccccc2)CC1,-5%,u,-3%,-9,20%,-9
CN(C(=S)Nc1ccc(SC(F)F)cc1)C(c1ccccc1)c1ccccc1,21%,u,-4%,3,9.3µM*,-6
Cc1cccc(CCNC(=O)c2cccc(N3CCCC3=O)c2)c1,12%,u,2%,44*,91%,75*
COC(=O)c1ccc(NC(=O)CNc2ccccc2)cc1,27%,-13%,-3%,36*,43%,61*
CCOc1ccc(CCNC(=O)CCNS(=O)(=O)c2ccc(Br)cc2)cc1OCC,-14%,-15%,3%,-2,-13%,-33
Nc1c(C(=O)NCc2ccccc2)nnn1Cc1ccccc1,2%,-30%,-2%,-5,x,-18
O=C(Nc1cnc2ccccc2c1)N1CCCCC1,-19%,-25%,-1%,51*,435%,82*
CN(C(=O)N1CCN(S(=O)(=O)c2ccccc2)CC1)c1ccccc1,-2%,232%,0%,1,9%[5.75 µM],-6
O=C(/C=C/c1ccc(Cl)c(Cl)c1)N1CCOCC1,1%,u,14%,24*,13%,104*
O=C(Nc1sc2c(c1C(=O)O)CCC2)c1ccco1,10%,18%,-13%,6,x,32
CC(C)C(c1nnnn1C1CCCCC1)N1CCc2ccccc2C1 (stereo not given),0%,8%[5.75 µM],-3%,-2,15µM*,27

# Bioassay records as filed in PubChem.
